Data from PubChem BioAssay AID489008 (National Center for Advancing Translational Sciences (NCATS), 2010).
Results filed as inconclusive are left out. Activity calls are given as the source filed them. Calls come from the whole dose curve; as a rule, active = well fitted inhibition curve with a large enough effect; inconclusive = small, poorly fitted or top-dose-only effect; inactive = flat fitted curve, though single readings scatter.

Target: Ferritin light chain (Equus caballus) (UniProt P02791)
Sequence (P02791 2-175 limits assumed): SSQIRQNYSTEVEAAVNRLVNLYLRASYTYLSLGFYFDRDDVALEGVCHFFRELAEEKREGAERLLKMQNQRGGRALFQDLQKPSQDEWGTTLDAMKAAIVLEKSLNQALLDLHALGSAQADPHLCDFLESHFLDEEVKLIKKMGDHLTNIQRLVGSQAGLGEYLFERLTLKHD
Assay: Confirmation Assay for Identification of Novel General Anesthetics; note: nearly all actives have a fitted effect of over 40% in size
Conditions: apoferritin 1-aminoanthracene fluorescence displacement
In short: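 Horse apoferritin (10 uM) pre-loaded with 1-AMA (50% saturated, PBS) exposed to compounds 10 min at room temperature; loss of 1-AMA fluorescence (380/535 nm) scaled between free and bound ligand, curves fitted with Hill equation.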
Potency is the fitted concentration of half-maximal effect.

Potency, active:
O=S1(=O)CCOCCCN1Cc1ccccc1Br 12.6 µM, COCCCNC(=O)Cn1nc(-c2ccc(C)cc2)ccc1=O 14.1 µM, Nc1ccc(C23CC4CC(CC(C4)C2)C3)cc1 7.08 µM, Nc1ccccc1Oc1ccc2ccccc2c1 11.2 µM, O=C(CC12CC3CC(CC(C3)C1)C2)Nc1nncs1 10 µM, Cc1ccc(F)c(NC(=O)CCc2ccccc2)c1 15.8 µM, CC(NC(=O)c1ccc(Br)o1)C1CC2CCC1C2 (stereo not drawn) 8.91 µM, O=C(NC1C2CC3CC(C2)CC1C3)c1ccc(Br)o1 (stereo not drawn) 11.2 µM, O=c1[nH]c(SCC2CCCCO2)nc2ccccc12 (stereo not drawn) 14.1 µM, CC(C)c1ccc(NC(=O)C2CC3CCC2C3)cc1 (stereo not drawn) 31.6 µM, Cc1csc(Nc2ccc(Cl)cc2)n1 31.6 µM, N#Cc1ccccc1NCc1ccccc1 11.2 µM, CN(CC(=O)Nc1ccccc1Cl)C1CCCCC1 15.8 µM, Cc1ccccc1NCc1ccccc1O 15.8 µM, COc1cccc(NS(=O)(=O)c2ccc(Br)s2)c1 15.8 µM, Cc1ccccc1Oc1ccccc1N 15.8 µM, Oc1cccc(Oc2ncc(C(F)(F)F)cc2Cl)c1 7.94 µM, CCN(CC)CC(=O)Nc1c(C)cc(C(C)(C)C)cc1C 12.6 µM, c1cc2c(cc1NC1CCCCCC1)OCO2 8.91 µM, CC(C)c1ccccc1OCC(=O)N1CCCCCCC1 11.2 µM, O=C(Nc1ccc(Br)cc1)N1CCCCCCC1 6.31 µM, Cc1cnc(C(=O)OCC(=O)NC23CC4CC(CC(C4)C2)C3)cn1 14.1 µM, COc1ccc(CNC(=O)CN2N=C(c3ccc(Cl)cc3)CCC2=O)cc1 20.7 µM, CC1CCCC(NC(=O)COC(=O)c2ccc(N(C)C)cc2)C1C (stereo not drawn) 7.08 µM, CC1=CCC2C(=O)N(c3ccc(C)cc3)C(=O)C2C1 (stereo not drawn) 10 µM, O=C(NC1CCCCC1)N1CCCCCCC1 14.1 µM, Clc1ccc(NCc2ccsc2)cc1 25.1 µM, CCN(CC)C(=S)SCC(=O)c1ccc(F)cc1 15.8 µM, Cc1ccc(OCc2cc(C(=O)NC3CCc4ccccc43)no2)cn1 (stereo not drawn) 17.8 µM, Nc1nnc(SCc2ccccc2Cl)s1 14.1 µM, Oc1ccc(C(=S)N2CCCCC2)cc1Cl 17.8 µM, CCCCOC(=O)Nc1ccc(C)c(Cl)c1 17.8 µM, NC(=O)COC(=O)CC12CC3CC(CC(Br)(C3)C1)C2 17.8 µM, O=C(Nc1ccc(F)c(Cl)c1)N1CCCCCC1 7.94 µM, CCCC(C)NS(=O)(=O)c1ccc(OC)c(C)c1 (stereo not drawn) 20 µM, O=C(NC1CCCCCCC1)c1cc(COc2ccc3ncccc3c2)on1 12.6 µM, CCNc1nc(C23CC4CC(CC(C4)C2)C3)cs1 7.94 µM, CC(=O)c1cccc(NC(=O)CCC2CCCC2)c1 28.2 µM
